Consider 2 compounds from PubChem BioAssay AID1244 (Sanford-Burnham Center for Chemical Genomics, 2008).

The EC50 is the concentration giving half of the maximal effect.

This assay can be described thus: displacers of FITC-Bim-BH3 from Bcl-B – biochemical, fluorescence polarization, Bim-BH3 peptide, counter-screen for TR3-derived Bcl-B inhibitor project, dose response (AID 1244). As to conditions: Bcl-B/FITC-Bim-BH3 peptide binding. A general note: Polarisation of emitted light reports the rotation of a fluorescent probe.

Unmarked numbers belong to inactive results. The source made the active and inactive calls. How the calls were made is not given here.

As to `Cc1cc(C)nc(/N=C(/N)Nc2cccc(N)c2)n1`, the EC50 is more than 25 µM. Under `Cc1ccc(C)n1-c1ccc(Br)cc1C(=O)O` stands 0.48 µM (active).
